For experiment [1], the target named is N-terminal Xaa-Pro-Lys N-methyltransferase 1 (Homo sapiens) (UniProt Q9BV86). Kind of experiment: qHTS Assay for Inhibitors of N-terminal methyltransferase 1 (NTMT1): LOPAC validation of the NTMT1 SAHH-coupled ThioGlo3 Assay (AID 1347143).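 Further: SAH from peptide methylation measured as thiol fluorescence via SAHH coupling and ThioGlo3; nearly all actives have a fitted effect of over 70% in size.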 Further: potency means the concentration at half of the fitted maximal effect. Summed up: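 Steps: dispense 125nM NTMT1; pin-transfer test compounds at several concentrations, with 1uM RCC1-6 peptide as control; incubate 1 min; start with reagent holding 100uM SAM, 10uM SAHH, 15uM ThioGlo3; read at 0 and 30 min.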

Experiment [2] deals with Zika virus NS2B-NS3 protease (unlinked). Kind of experiment: Optimization of GU AMC qHTS for Zika virus inhibitors: Unlinked NS2B-NS3 protease assay (AID 1347151). Further: nearly all actives have a fitted effect of over 80% in size. Further: potency means the concentration at half of the fitted maximal effect. Summed up: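 Noncovalent complex of NS2B hydrophilic domain and NS3 protease domain, 25 nM final, in 10 mM Tris-HCl pH 8.0, 0.01% Tween 20. AMC fluorescence change over 15 min at room temperature was fitted to a 4-parameter Hill equation.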

The test system of experiment [3] is Zika virus NS2B-NS3 protease. Kind of experiment: Primary screen GU AMC qHTS for Zika virus inhibitors (AID 1347154). Further: nearly all actives have a fitted effect of over 70% in size. The procedure, abridged:
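Unlinked Zika NS2B hydrophilic domain–NS3 protease complex at 25 nM in 10 mM Tris-HCl pH 8.0, 0.01% Tween 20, with an AMC peptide substrate. Fluorescence change (340/450 nm) over 15 min at room temperature, normalized to controls, fitted to 4-parameter Hill.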

Experiment [4] deals with Lysine-specific demethylase 5B (Homo sapiens) (UniProt Q9UGL1). Kind of experiment: Optimization screen for KDM5B Histone Demethylases FDH coupled qHTS against the LOPAC library (AID 1347166). The procedure, abridged: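 KDM5BDeltaAP (200nM final) in 50mM HEPES pH 7.5, 0.01% Tween-20 was preincubated with compound for 10 min at room temperature. A substrate mix of 12.5uM H3K4Me3, 25uM a-ketoglutarate, ascorbate, Fe2+, NAD+ and formaldehyde dehydrogenase was then added. NADH fluorescence (340/450 nm) was read initially and after 30 min.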

Experiment [5] concerns Zika virus NS2B-NS3 protease (unlinked complex). Kind of experiment: Confirmatory screen GU AMC qHTS for Zika virus inhibitors (AID 1347153). Further: nearly all actives have a fitted effect of over 70% in size. The procedure, abridged:
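Unlinked NS2B-NS3 complex (25 nM) in 10 mM Tris-HCl pH 8.0, 0.01% Tween 20 preincubated 15 min with compound, then 10 microM Bz-Nle-KRR-AMC (Km 18.3 µM). Fluorescence change over 15 min, normalized, Hill-fitted.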

Experiment [6] in a line: Confirmatory screen NINDS Rhodamine qHTS for Zika virus inhibitors (AID 1347161).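 Further: purified Zika NS2B-NS3 protease with linked NS2B cofactor domain and Rhodamine110 peptide substrate; series mostly up to about 110 µM; nearly all actives have a fitted effect of over 60% in size.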 The procedure, abridged: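 Aprotinin served as in-plate control. Conditions: 25 nM linked NS2B-NS3, pH 8.0 Tris buffer, titrated compounds, 15 min preincubation and 15 min reaction with 1.5 microM Rhod110 substrate at room temperature.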
The nature of experiment [7]: Vero cells viability qHTS for Zika virus inhibitors (AID 1347167). The procedure, abridged: (§1)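 qHTS titration; 24-48 h compound exposure, 37 degrees C/5% CO2; DMEM, 4% FBS; CellTiter Glo ATP luminescence.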
Experiment [8] can be described thus: HepG2 cells viability qHTS for Zika virus inhibitors (AID 1347168). Summed up:
as §1

Experiment [9] deals with Zika virus NS2B-NS3 protease (unlinked complex). Kind of experiment: Primary screen GU Rhodamine qHTS for Zika virus inhibitors: Unlinked NS2B-NS3 protease assay (AID 1347159). Further: nearly all actives have a fitted effect of over 60% in size. The procedure, abridged:
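In dose–response format, inhibition of unlinked protease (25 nM) was measured with 1.5 microM bis-peptide Rhodamine110 substrate. Aprotinin served as the intraplate control.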

Experiment [10] concerns Zika virus NS2B-NS3 protease (linked construct). Kind of experiment: Primary screen NINDS Rhodamine qHTS for Zika virus inhibitors (AID 1347160). Further: nearly all actives have a fitted effect of over 55% in size. Summed up:
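Each compound, titrated, sat 15 min with 25 nM linked protease before 1.5 microM Rhodamine110 substrate went in. Fluorescence gain over the next 15 min, in pH 8.0 Tris with Tween 20, gave Hill-fitted curves.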

Experiment [11] can be described thus: Tertiary RLuc qRT-PCR qHTS assay for Zika virus inhibitors (AID 1347169). Further: top concentration of the series differs between compounds; nearly all actives have a fitted effect of over 55% in size. Summed up:
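Vero cells (1,000 per well) plated overnight at 37 degrees C, treated with compound in DMSO, then infected with recombinant ZIKV-RLuc (Cambodian) at MOI 1-2 for 48-72 hrs. Live-cell Renilla luciferase substrate added; luminescence read after 1-1.5 hrs.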

Results filed as inconclusive are left out. Activity calls are given as the source filed them. The call rests on the fitted dose curve; in most records, active means well fitted curve in the direction sought with a large enough effect; inconclusive means small, poorly fitted or top-dose-only effect, or another doubt; inactive means no such curve, though single readings can be large; an effect the other way counts as inactive or inconclusive.

N-terminal Xaa-Pro-Lys N-methyltransferase 1 (Homo sapiens), sequence (Q9BV86 whole entry, looked up): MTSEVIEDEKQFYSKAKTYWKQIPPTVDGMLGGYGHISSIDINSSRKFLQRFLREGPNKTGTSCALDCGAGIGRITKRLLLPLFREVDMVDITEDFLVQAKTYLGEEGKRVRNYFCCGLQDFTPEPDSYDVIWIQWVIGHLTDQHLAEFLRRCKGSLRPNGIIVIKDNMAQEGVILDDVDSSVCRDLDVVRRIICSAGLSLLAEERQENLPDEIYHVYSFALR
Lysine-specific demethylase 5B (Homo sapiens), sequence (Q9UGL1 whole entry, looked up): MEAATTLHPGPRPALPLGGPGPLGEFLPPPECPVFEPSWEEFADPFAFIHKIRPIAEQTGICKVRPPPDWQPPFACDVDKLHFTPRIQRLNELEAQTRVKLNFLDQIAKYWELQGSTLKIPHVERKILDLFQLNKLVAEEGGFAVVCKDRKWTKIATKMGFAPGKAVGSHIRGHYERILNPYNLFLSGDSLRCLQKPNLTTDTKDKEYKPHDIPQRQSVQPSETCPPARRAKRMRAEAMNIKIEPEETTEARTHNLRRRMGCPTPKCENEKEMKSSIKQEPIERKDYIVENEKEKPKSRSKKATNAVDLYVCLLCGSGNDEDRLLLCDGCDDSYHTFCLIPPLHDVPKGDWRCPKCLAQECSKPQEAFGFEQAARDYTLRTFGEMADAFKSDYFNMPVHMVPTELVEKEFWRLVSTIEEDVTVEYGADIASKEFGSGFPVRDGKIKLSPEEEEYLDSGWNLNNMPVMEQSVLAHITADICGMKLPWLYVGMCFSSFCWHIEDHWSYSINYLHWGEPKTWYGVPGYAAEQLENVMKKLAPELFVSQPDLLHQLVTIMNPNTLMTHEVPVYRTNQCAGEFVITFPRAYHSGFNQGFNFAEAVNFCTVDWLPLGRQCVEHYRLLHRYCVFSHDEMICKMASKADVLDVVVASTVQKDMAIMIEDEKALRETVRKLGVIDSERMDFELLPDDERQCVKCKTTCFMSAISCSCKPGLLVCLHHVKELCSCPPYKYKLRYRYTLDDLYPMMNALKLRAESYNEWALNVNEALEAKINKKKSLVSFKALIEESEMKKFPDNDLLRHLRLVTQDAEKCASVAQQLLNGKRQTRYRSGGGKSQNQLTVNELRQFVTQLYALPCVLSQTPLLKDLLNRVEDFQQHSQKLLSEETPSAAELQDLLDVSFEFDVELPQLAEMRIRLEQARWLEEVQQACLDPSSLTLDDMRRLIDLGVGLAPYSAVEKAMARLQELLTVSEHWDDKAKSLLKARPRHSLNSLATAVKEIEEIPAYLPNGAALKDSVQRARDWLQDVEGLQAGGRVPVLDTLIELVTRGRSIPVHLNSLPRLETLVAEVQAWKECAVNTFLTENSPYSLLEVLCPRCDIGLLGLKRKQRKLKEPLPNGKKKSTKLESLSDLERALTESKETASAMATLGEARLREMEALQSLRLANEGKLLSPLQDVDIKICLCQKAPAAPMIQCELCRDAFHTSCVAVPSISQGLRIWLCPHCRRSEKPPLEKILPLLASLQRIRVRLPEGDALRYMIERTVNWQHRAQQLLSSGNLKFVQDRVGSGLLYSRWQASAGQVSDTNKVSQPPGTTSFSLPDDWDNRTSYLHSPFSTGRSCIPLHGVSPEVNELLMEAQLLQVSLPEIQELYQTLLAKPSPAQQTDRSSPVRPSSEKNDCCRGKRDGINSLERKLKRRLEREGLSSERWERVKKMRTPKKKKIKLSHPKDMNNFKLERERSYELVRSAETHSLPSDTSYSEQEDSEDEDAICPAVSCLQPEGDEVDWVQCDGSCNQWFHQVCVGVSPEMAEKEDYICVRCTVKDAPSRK

On to `Cn1cc(C2=C(c3ccc(Cl)cc3Cl)C(=O)NC2=O)c2ccccc21`, for which the Potency result in experiment [1], in [2] and in experiment [3] was “inactive” each time. The result in experiment [4] was inactive.
On to `COc1ccc(/C=C/c2nc(NCCCN(C)C)c3ccccc3n2)cc1`, for which the Potency in experiment [1] is 50.1 µM (active); in experiment [2], 26.7 µM (active). Also, the outcome in [5], in [7] and in [8] was inactive. For the same molecule, the Potency result in [6] is “inactive”.
Consider `CCCN(CC1CC1)c1nc(C)nc(Nc2c(Cl)cc(Cl)cc2Cl)c1Cl`, for which the Potency entry in [1], in [2] and in [3] was “inactive” each time. In addition, in [4], the molecule was classed as inactive.
With `C[C@@H](CN1CCC(Cc2ccccc2)CC1)[C@@H](O)c1ccc(O)cc1`, the Potency result in experiment [1], in experiment [2] and in experiment [3] was “inactive” each time. Besides, in [4], the result was inactive.
`NC[C@@H]1O[C@H](C23CC4CC(CC(C4)C2)C3)Cc2c1ccc(O)c2O`: in [1], the Potency is 50.1 µM (active). The Potency entry in [2] and in experiment [3] was “inactive” throughout. The call in experiment [4] was inactive.
For `CCNc1nc2c(ncn2[C@H]2C[C@H](O)[C@@H](CO)O2)c(=O)[nH]1`, the Potency entry in experiment [1], in experiment [2], in experiment [9] and in [10] was “inactive” in each case.
`COC(=O)c1c(C)[nH]c(C)c1C(=O)c1ccccc1Cc1ccccc1`: the Potency result in [1], in [2] and in experiment [3] was “inactive” each time. In [4], the molecule was classed as inactive.
As for `O=C1NC(=O)c2c1c(-c1ccccc1)cc1[nH]c3ccc(O)cc3c21`, in experiment [1], the Potency was 50.1 µM (active). The Potency result in experiment [2] and in [3] was “inactive” in each case.
For `COc1cc2c(CCNC(C)=O)c[nH]c2cc1Cl`, the Potency result in experiment [1], in experiment [2] and in [3] was “inactive” each time. Also, the molecule was classed as inactive in experiment [4].
Turning to `OC[C@H]1O[C@@H](n2cnc3c(NC4CCCCC4)ncnc32)[C@H](O)[C@@H]1O`, the Potency result in [1], in [2] and in [3] was “inactive” each time. In addition, in experiment [4], the outcome was inactive.
Regarding `COc1cccc(OC)c1OCCNCC1COc2ccccc2O1` (centres undefined), the Potency entry in experiment [1], in experiment [2] and in experiment [3] was “inactive” each time. Besides, the call in experiment [4] was inactive.
Regarding `N[C@@H](CC(=O)O)C(=O)O`, the Potency entry in experiment [1], in experiment [2] and in experiment [3] was “inactive” in each case. Also, the molecule was classed as inactive in experiment [4].
`S=c1[nH]c(-c2ccccc2)cn1-c1ccccc1`: the Potency was 6.31 µM (active) in experiment [1] and 26.7 µM (active) in experiment [2]. In addition, the molecule was classed as inactive in experiment [5], in experiment [7] and in [8]. In addition, the Potency entry in experiment [11] is “inactive”.
In the case of `CCCCCCCCc1ccc(-c2ccc(C(=O)O)cc2)cc1`, the Potency was 50.1 µM (active) in [1] and 11.9 µM (active) in [2]. Further, in experiment [3], the Potency result is “inactive”.
For `CCCCCCCC/C=C\CCCCCCCC(=O)NCCO` the same measures were “inactive”, “inactive” and “inactive”.
With `CC12C(=O)OC(=O)C1(C)C1CCC2O1` (centres undefined), the Potency result in [1], in [2] and in [3] was “inactive” in each case. In addition, in [4], the molecule was called inactive.
Turning to `CCN(CC)CCCCNc1ncc2cc(-c3c(Cl)cccc3Cl)c(NC(=O)NC(C)(C)C)nc2n1`, the Potency was 44.7 µM (active) in [1] and 2.99 µM (active) in experiment [2]. The Potency result in [9] and in [10] was “inactive” throughout.

(Values after PubChem BioAssay (NCATS).)
